Measured values from PubChem BioAssay (NCI).
About 83,000 compounds went through this panel and 20% of them were active in at least one assay; those are over-represented in the sample as a whole.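 Compound tested at a single concentration for 48 hours in 96-well plates; a percent growth value below 10 was scored as active.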 Calls of active or inactive are those of the source.

Assays:
Assay in all cases: NCI-60 one-dose screen, 48 h (100 = growth as untreated, 0 = no growth, -100 = all killed)
Details in all cases: 10 µM unless noted
HCT-15 colon = test system: HCT-15 colon
HT29 colon = test system: HT29 colon
SNB-75 CNS = test system: SNB-75 CNS
SNB-19 CNS = test system: SNB-19 CNS
U251 CNS = test system: U251 CNS
PC-3 prostate = test system: PC-3 prostate
LOX IMVI melanoma = test system: LOX IMVI melanoma
SK-MEL-5 melanoma = test system: SK-MEL-5 melanoma
UACC-62 melanoma = test system: UACC-62 melanoma
SK-MEL-28 melanoma = test system: SK-MEL-28 melanoma

Measured: growth

NC(=NC1C2CC3CC(C2)CC1C3)Nc1ccc(I)cc1 (stereo not given)
active: HT29 colon 9.6%
inactive: HCT-15 colon 43.9% | SNB-75 CNS 57.1% | SNB-19 CNS 27.5% | U251 CNS 50.4% | PC-3 prostate 36.9% | LOX IMVI melanoma 61.9%

CC/C=C\C[C@H]1C/C=C2/C(=O)C=C[C@H]2C/C=C\CCCC(=O)O1
active: HT29 colon 6.12% | LOX IMVI melanoma 6.07%
inactive: HCT-15 colon 29.8% | SNB-75 CNS 38.6% | SNB-19 CNS 40.3% | U251 CNS 10.4% | PC-3 prostate 36%

COc1ccc(CN2c3ccccc3Oc3ccccc32)cc1F
inactive: HCT-15 colon 47.4% | HT29 colon 11.2% | SNB-75 CNS 47.9% | SNB-19 CNS 67.8% | U251 CNS 39.5% | PC-3 prostate 64.8% | LOX IMVI melanoma 59%

NC(=NCCCOc1ccc(Cl)cc1)Nc1ccc(C(F)(F)F)cc1
inactive: HCT-15 colon 54% | SNB-75 CNS 35.4% | SNB-19 CNS 26.4% | U251 CNS 33% | PC-3 prostate 26.9%
active: HT29 colon 3.11% | LOX IMVI melanoma 9.81%

CCC#CC[C@H](O)C/C=C1/C(=O)C=C[C@@H]1C/C=C\CCCC(=O)OC
inactive: SNB-75 CNS 43.5% | SNB-19 CNS 23.8%
active: HCT-15 colon 3.26% | HT29 colon -80.2% | U251 CNS 0.174% | PC-3 prostate 1.55% | LOX IMVI melanoma -72.2%

CC(C)(CCCN=C(N)Nc1ccc(Cl)cc1)c1ccc(F)cc1
inactive: HCT-15 colon 67.1% | HT29 colon 12.7% | SNB-75 CNS 60.7% | SNB-19 CNS 67.4% | U251 CNS 65.5% | PC-3 prostate 52.9% | LOX IMVI melanoma 57.8%

O=C1/C(=C/c2ccc(OCCCOc3ccc(Cl)cc3)cc2)N=C2SCCCN12
inactive: HCT-15 colon 63.2% | HT29 colon 76% | SNB-75 CNS 84.5% | SNB-19 CNS 78.5% | U251 CNS 69.6% | PC-3 prostate 45.5% | LOX IMVI melanoma 68.3%

COc1cccc(-c2nc(SCC(=O)Nc3ccc(C(=O)/C=C/c4ccc(OC)c(OC)c4)cc3)[nH]c(=O)c2C#N)c1
inactive: HCT-15 colon 83.6% | HT29 colon 102% | SNB-75 CNS 71.8% | SNB-19 CNS 76.3% | U251 CNS 85.3% | PC-3 prostate 100% | LOX IMVI melanoma 81.4%

O=C(COc1ccc(/C=C2\CSc3ccccc3C2=O)cc1)Nc1nccs1
active: LOX IMVI melanoma -28.3%
inactive: HCT-15 colon 84.6% | HT29 colon 74.7% | SNB-75 CNS 87.8% | SNB-19 CNS 82.1% | U251 CNS 83% | SK-MEL-5 melanoma 142% | UACC-62 melanoma 85.5%

NCCNc1nc(Nc2ccc(-c3nc4ccccc4[nH]3)cc2)c2cn[nH]c2n1
active: U251 CNS -55.4% | LOX IMVI melanoma -17.8%
inactive: HCT-15 colon 101% | HT29 colon 62.7% | SNB-75 CNS 71.7% | SNB-19 CNS 66.5% | PC-3 prostate 74%

C=C1C(=O)O[C@H]2[C@H]1CC/C(COC(=O)NCCc1ccc(OC)c(OC)c1)=C\CC[C@@]1(C)O[C@@H]21
inactive: HCT-15 colon 61.7% | HT29 colon 32.8% | SNB-75 CNS 61.2% | SNB-19 CNS 90.1% | U251 CNS 76.8% | PC-3 prostate 78.8% | LOX IMVI melanoma 75%

COc1cc2c(cc1O)CC[C@@H]1[C@@H]2CC[C@]2(C)[C@@H](NCCN(C)C)CC[C@@H]12
active: HCT-15 colon -83.1% | HT29 colon -91.9% | SNB-75 CNS -96.6% | SNB-19 CNS -79.6% | U251 CNS -92.3% | PC-3 prostate -91.2% | LOX IMVI melanoma -84.2%

Cc1nc(Nc2ccc(F)c(Cl)c2)sc1C(=O)O
active: HT29 colon 3.5% | SNB-75 CNS -13.4% | U251 CNS 8.16% | PC-3 prostate 7.92% | LOX IMVI melanoma 2.1%
inactive: HCT-15 colon 11.3% | SNB-19 CNS 26.2%

COc1ccc(CN2c3ccccc3Sc3ccccc32)cc1O
active: HT29 colon 8.73%
inactive: HCT-15 colon 33.1% | SNB-75 CNS 26.6% | SNB-19 CNS 33% | U251 CNS 18.5% | PC-3 prostate 26.1% | LOX IMVI melanoma 43.1%

COc1cc2c(cc1O)CC[C@@H]1[C@@H]2CC[C@]2(C)[C@@H](OCCN(C)C)CC[C@@H]12
inactive: HCT-15 colon 34% | SNB-75 CNS 17.8% | SNB-19 CNS 52.4% | U251 CNS 27.4% | PC-3 prostate 45.4% | LOX IMVI melanoma 52.5%
active: HT29 colon 3.38%

COc1ccc2c(c1)C(=O)/C(=C/c1ccccn1)CC2
inactive: HCT-15 colon 68.5% | HT29 colon 43.3% | SNB-75 CNS 75.8% | SNB-19 CNS 76.1% | U251 CNS 69.3% | PC-3 prostate 87.6% | LOX IMVI melanoma 44.5%

C=C1C(=O)O[C@H]2[C@H]1CC/C(COC(=O)NCc1ccc(OC)c(OC)c1)=C\CC[C@@]1(C)O[C@@H]21
inactive: HCT-15 colon 50.7% | HT29 colon 28.8% | SNB-75 CNS 58.7% | SNB-19 CNS 87.2% | U251 CNS 86.5% | PC-3 prostate 78.4% | LOX IMVI melanoma 69.4%

CC(=O)c1cc(C(=O)c2ccc3c(c2)Sc2ccccc2N3)n2ccccc12
active: HT29 colon -13.1% | U251 CNS 9.6%
inactive: HCT-15 colon 17.9% | SNB-75 CNS 13.1% | SNB-19 CNS 30.9% | PC-3 prostate 22.2% | LOX IMVI melanoma 20.8%

CC/C=C\C/C=C\C[C@H]1C/C=C2/C(=O)C=C[C@@H]2C/C=C\CCC(=O)O1
active: HCT-15 colon 0.621% | HT29 colon -40.5% | U251 CNS -23.2% | PC-3 prostate 2.76% | LOX IMVI melanoma -59.7%
inactive: SNB-75 CNS 64% | SNB-19 CNS 28%

CC(=O)O[C@H]1C(=O)[C@@]2(C)[C@H]([C@H](OC(=O)c3ccccc3)[C@]3(O)C[C@H](OC(=O)[C@H](OC(=O)CCC(=O)OC4CCC(S/N=C(N)/N=C(\N)N(C)C)CC4)[C@@H](NC(=O)c4ccccc4)c4ccccc4)C(C)=C1C3(C)C)[C@]1(OC(C)=O)CO[C@@H]1C[C@@H]2O (stereo not given in full)
active: HT29 colon 5% | SNB-75 CNS -22.3%
inactive: HCT-15 colon 25.3% | SNB-19 CNS 29.8% | U251 CNS 17.1% | PC-3 prostate 28.4% | LOX IMVI melanoma 42.9%

O=C1c2c(O)cc(O)cc2-c2c(-c3ccc(O)cc3)oc3cc(O)cc1c23
inactive: HCT-15 colon 57.5% | HT29 colon 88.8% | SNB-75 CNS 26.4% | SNB-19 CNS 44.8% | U251 CNS 25.5% | PC-3 prostate 50.5% | LOX IMVI melanoma 17.9%

COc1cccc2c1C(=O)c1c(O)c3c(c(O)c1C2=O)C[C@](O)(C(=O)CO)C[C@H]3O[C@@H]1C[C@@H](NC(=O)CCCCCN(C)C2(c3ccc(F)cc3)CC3CCC2C3)[C@H](O)[C@@H](C)O1 (stereo not given in full)
inactive: SNB-75 CNS 41.3% | SNB-19 CNS 10.4%
active: HCT-15 colon 0.779% | HT29 colon -55.5% | U251 CNS -100% | PC-3 prostate -82.7% | LOX IMVI melanoma -90.5%

c1ccc(-c2cc3n4c(-c5ccccc5)nn(-c5ccccc5)c4cnc-3n2)cc1
inactive: HCT-15 colon 86.2% | HT29 colon 44.3% | SNB-19 CNS 75.9% | U251 CNS 26.4% | SK-MEL-5 melanoma 70.5% | UACC-62 melanoma 45.7% | LOX IMVI melanoma 57.1% | SK-MEL-28 melanoma 63.3%
active: SNB-75 CNS -8.19%

Nc1ccc(-c2cc3c(NCc4ccccc4)ncnc3s2)cc1
inactive: HCT-15 colon 82.2% | HT29 colon 103% | SNB-75 CNS 89.2% | SNB-19 CNS 73.6% | U251 CNS 82.4% | SK-MEL-5 melanoma 55.7% | UACC-62 melanoma 71.8% | LOX IMVI melanoma 84.2% | SK-MEL-28 melanoma 92.3%

O=C1c2cccc3cccc(c23)C(=O)N1CCCCCN1CCN(CCCCCOc2ccc(-c3nc4ccc(N5CCOCC5)cc4[nH]3)cc2)CC1
inactive: HCT-15 colon 80.4% | HT29 colon 44.3% | SNB-75 CNS 112% | SNB-19 CNS 129% | U251 CNS 99.6% | SK-MEL-5 melanoma 96.7% | UACC-62 melanoma 75% | LOX IMVI melanoma 56.4% | SK-MEL-28 melanoma 95.7%

COC(=O)c1ccc2oc(NC(=O)c3ccc(Nc4ccc([N+](=O)[O-])cc4C)c([N+](=O)[O-])c3)nc2c1
inactive: HCT-15 colon 104% | HT29 colon 96.8% | SNB-75 CNS 97.5% | SNB-19 CNS 99% | U251 CNS 101% | SK-MEL-5 melanoma 93.6% | UACC-62 melanoma 100% | LOX IMVI melanoma 99.7% | SK-MEL-28 melanoma 108%

O=c1c(F)cn(Cc2ccccc2CCl)c(=O)n1Cc1ccccc1CCl
active: HCT-15 colon -57.6% | HT29 colon -83.7% | SNB-75 CNS -5.72% | SNB-19 CNS -23% | U251 CNS -71.6% | SK-MEL-5 melanoma -100% | UACC-62 melanoma -82.6% | LOX IMVI melanoma -81.7%

CN(C)CCCNc1c2ccccc2nc2ccccc12
inactive: HCT-15 colon 94.1% | HT29 colon 82.8% | SNB-75 CNS 66.9% | SNB-19 CNS 90.5% | U251 CNS 77.1% | SK-MEL-5 melanoma 93.2% | UACC-62 melanoma 105% | LOX IMVI melanoma 96.3% | SK-MEL-28 melanoma 103%

O=C1/C(=C/c2ccc(Cl)cc2)SC(=S)N1CCc1ccc(O)cc1
inactive: HCT-15 colon 99.7% | HT29 colon 117% | SNB-75 CNS 71.4% | SNB-19 CNS 98.9% | U251 CNS 101% | SK-MEL-5 melanoma 97.1% | UACC-62 melanoma 78.5% | LOX IMVI melanoma 65.1% | SK-MEL-28 melanoma 101%

COc1ccc(C(=O)COc2ccc(/C=C3\Oc4ccc(OC)cc4C3=O)cc2)cc1
inactive: HCT-15 colon 102% | HT29 colon 110% | SNB-75 CNS 101% | SNB-19 CNS 92.7% | U251 CNS 93% | SK-MEL-5 melanoma 97.5% | UACC-62 melanoma 90.1% | LOX IMVI melanoma 77.3% | SK-MEL-28 melanoma 137%

CC(O)CN1CC(O)=C(c2nc3ccccc3s2)C1=N (stereo not given)
inactive: HCT-15 colon 158% | HT29 colon 104% | SNB-75 CNS 99.3% | SNB-19 CNS 96.5% | U251 CNS 157% | SK-MEL-5 melanoma 105% | UACC-62 melanoma 102% | LOX IMVI melanoma 211% | SK-MEL-28 melanoma 131%
